Screening data from PubChem.
G9a block: G9a (human) methyltransferase inhibition; Q96KQ7; G9a H3K9 monomethylation, AlphaScreen, 2 h; Potency, µM (series often up to 102 µM), inactives show at the top dose activity, negative = inhibition, most hits filed as inhibitors; hit rate 8.8% among 350,000; AID 504332; further: on the % scale 0 is the no-effect control and ±100 the full control effect; nearly all actives have a fitted effect of over 75% in size
Target sequence (Q96KQ7 913-1193 limits assumed): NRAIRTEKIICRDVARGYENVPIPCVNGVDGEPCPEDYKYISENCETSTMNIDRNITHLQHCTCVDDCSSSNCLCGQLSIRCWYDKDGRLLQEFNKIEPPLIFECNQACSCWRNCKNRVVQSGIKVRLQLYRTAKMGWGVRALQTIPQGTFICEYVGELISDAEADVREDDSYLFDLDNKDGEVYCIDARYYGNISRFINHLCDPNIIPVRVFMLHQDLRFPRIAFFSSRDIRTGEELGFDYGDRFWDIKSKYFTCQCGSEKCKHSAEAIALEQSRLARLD
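G9a (20 nM) preincubated 15 min RT with compounds, then 500 nM biotinylated H3K9 peptide and 20 uM SAM added; 2 h RT reaction. Monomethyl-H3K9 product detected by AlphaScreen with anti-H3K9me1 antibody, streptavidin donor and anti-rabbit IgG acceptor beads.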
BAZ2B inh: blocks human BAZ2B; Q9UIF8; AlphaScreen BAZ2B-H3K14Ac peptide displacement; hit rate 4.4% among 360,000; Potency, µM (doses to about 114 µM), for inactives: at the top dose activity change, negative = inhibition, most hits filed as inhibitors; further: on the % scale 0 is the no-effect control and ±100 the full control effect; nearly all actives have a fitted effect of over 60% in size
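BAZ2B 50 nM plus b-H3(5-23)K14Ac 50 nM, PBS pH 7.4/0.01% Tween-20, 30 min RT; compound added (max 110 uM), 30 min RT; streptavidin donor/Ni-chelate acceptor beads 10 ug/mL final, 20 min dark; AlphaScreen read.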
JMJD2A Tudor inh: inhibitors of human JMJD2A Tudor domain | O75164 | AlphaScreen JMJD2A-Tudor / H3K4me3 peptide binding | hit rate 4.4% among 390,000 | AID 504339 | Potency, µM (series often up to 114 µM), for the others: at the highest dose activity change, negative = inhibition, usual class: inhibitors; further: on the % scale 0 is the no-effect control and ±100 the full control effect; nearly all actives have a fitted effect of over 50% in size
HP1b chromo inh: inhibitors of HP1-beta chromodomain binding to methylated histone tails. P83916. AlphaScreen HP1-beta / biotin-H3K9me3 peptide binding. hit rate 0.56% among 390,000. Potency, µM (highest dose often 114 µM), without a hit: top-dose activity change, negative = inhibition, usual class: inhibitors. AID 540317; further: nearly all actives have a fitted effect of over 70% in size
Target sequence (P83916 whole entry, looked up): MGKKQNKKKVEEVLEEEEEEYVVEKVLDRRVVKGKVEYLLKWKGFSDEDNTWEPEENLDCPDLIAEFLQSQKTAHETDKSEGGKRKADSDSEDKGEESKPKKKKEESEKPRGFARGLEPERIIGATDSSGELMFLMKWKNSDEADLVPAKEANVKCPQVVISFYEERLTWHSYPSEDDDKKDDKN
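AlphaScreen: HP1-beta (50 nM) preformed 30 min with biotin-H3(1-18)K9me3 peptide (50 nM) in PBS pH 7.4, 0.01% Tween-20. Compound added for 30 min at RT, then streptavidin donor/nickel chelate acceptor beads (10 ug/mL) for 30 min.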
L3MBTL1 inh: blocks human L3MBTL1; Q9Y468; AlphaScreen L3MBTL1–H3K9me1 peptide binding; Potency, µM (series often up to 57.1 µM), without a hit: top-dose activity, negative = inhibition, most hits filed as inhibitors; hit rate 0.66% among 230,000; AID 485360; further: on the % scale 0 is the no-effect control and ±100 the full control effect; nearly all actives have a fitted effect of over 60% in size
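AlphaScreen proximity signal between nickel-chelate acceptor and streptavidin donor beads (final 10 ug/mL) reports binding of 50 nM L3MBTL1 to 75 nM biotin-H3 K9me1 peptide; complex incubated with compounds 30 min at room temperature; cefsulodin titration as control.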
Sfp PPTase inh: blocks B. subtilis Sfp PPTase activity | hit rate 3.5% among 310,000 | Biochemical Sfp PPTase activity, qHTS | AID 1490 | Potency, µM, for the others: largest response in the series, negative = inhibition, hits mostly inhibitors;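 further: the enzyme is Sfp with the accession as filed and its product quenches rhodamine fluorescence; 0% = enzyme reaction without inhibitor and -100% = no enzyme wells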
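Fluorescence-quenching assay with 15 nM Sfp, 5 uM rhodamine-CoA and 12.5 uM BHQ-2-labelled ybbR peptide in pH 7.6 Hepes/MgCl2 buffer. Enzyme was pre-incubated with compound for 15 min at room temperature. Rate was taken from the 30-min fluorescence change (525/598 nm).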
Numbers without * were called inactive; ? = inconclusive; . = no result given; ! = not confirmed by another sample; [ ] = dose if it differs, or a comment. In the library only some 12% were active in any assay of this set; here they are far more common. The call rests on the fitted dose curve; in most records, active means well fitted curve in the direction sought with a large enough effect; inconclusive means small, poorly fitted or top-dose-only effect, or another doubt; inactive means no such curve, though single readings can be large; an effect the other way counts as inactive or inconclusive. Potency means the concentration at half of the fitted maximal effect.

SMILES	G9a block	BAZ2B inh	JMJD2A Tudor inh	HP1b chromo inh	L3MBTL1 inh	Sfp PPTase inh
COc1cc(CNc2ccc3[nH]c(=O)[nH]c3c2)ccc1OCc1ccc(F)cc1	?	-25.6%	-6.3%	21.6%	-7.3%	-4.8%
S=c1nc[nH]c2c1cnn2-c1ccccc1	.	-2.3%	-9.6%	40.2%	16.7%	17.8µM*
CCOC(=O)C(C)Sc1nc2c(c(=O)[nH]c(=O)n2C)n1CCc1ccccc1 (stereo not drawn)	?	-11.7%	0.4%	-18.4%	2.1%	-4.6%
O=C(NCCCn1ccnc1)C(=O)Nc1ccccc1	-8.5%	-26.6%	79.4µM*	?	5.5%	9.8%
CC(=O)N1CCc2c(sc3c2c(=O)n(-c2cccc(Cl)c2C)c(=O)n3Cc2ccccc2C)C1	-13.5%[59 µM]	?	?	-0.8%	.	.
O=C(O)c1ccc(NS(=O)(=O)c2ccc3c(c2)C(=O)c2ccccc2C3=O)cc1	44.7µM*	-35.3%	-19.6%	23.9%	-22.9%	-7.9%
COc1cc(OC)c(C2C=C(c3ccc(C)cc3)Nc3c(C(=O)Nc4ccccc4)cnn32)cc1OC (stereo not drawn)	?	-30.6%	?	6.5%	.	.
Cc1c(N2C(=O)/C(=C\c3ccccc3O)SC2=S)c(=O)n(-c2ccccc2)n1C	1.78µM*	-30.4%	17.8µM*	?	-9.0%	12.6µM*
COc1cccc(NC(=O)CCC(=O)N2Cc3ccccc3Oc3ncccc32)c1	-10.9%[59 µM]	7.5%[57.1 µM]	-12.9%	31.9%	.	.
CC1=CC(C)(C)NC(=S)N1c1ccc(C)c(C)c1	13.4%[59 µM]	-16.0%	-15.4%	19.1%	.	22.2%
O=C1CC2CCCN2C=C1I (stereo not drawn)	.	.	17.8µM*	22.8%	3.6%	.
C=CCc1ccc(OCCOCCOc2cccc3ccc(C)nc23)c(OC)c1	3.55µM*	28.2µM*	1.12µM*	15.8µM*	-12.0%	?
COc1ccc(NC(=O)c2ccccc2SC)c(OC)c1	17.8µM*	-12.0%	-11.3%	34.9%	4.8%	10.5%
Nc1nonc1N/N=C/c1c(O)ccc2ccccc12	?	-27.6%	-28.7%	15.7%	-19.6%	-5.4%
Cc1ccc(NS(=O)(=O)c2ccc(Br)s2)nc1	39.8µM*	-31.0%	-19.7%	-14.5%	-7.5%[11.4 µM]	?
O=C1CCCC/C1=N\Nc1ccc(C2CCCCC2)cc1	.	?	.	.	2.8%	?
S=c1[nH]nc(-c2cc3ccccc3o2)n1Cc1ccccc1	1.12µM*	?	-26.7%	-16.5%	-9.4%	1.9%
COc1ccc(-c2nc(Cn3c(SCc4ccccc4F)nc4ccncc43)c(C)o2)cc1OC	?	-24.9%	-28.5%	17.4%	.	.
O=C(CSc1nnc(-c2ccc(F)cc2)o1)N1CCCc2ccccc21	10µM*	-7.5%	-4.8%	5.4%	.	.
Cn1ccc2cc(-c3ccc4ncnc(NCc5cccnc5)c4c3)ccc21	?	?	.	.	-10.1%	.
COC(=O)c1cc(=O)n(Cc2ccco2)c(=Nc2ccc(F)c(Cl)c2)s1	35.5µM*	?	?	-21.2%	.	?
O=Cc1c(-[n+]2ccccc2)nc([O-])n1-c1ccccc1	?	4.3%	-13.8%	17.4%	.	19.6%
O=[N+]([O-])c1ccc(CN2CCN(c3ccc(F)cc3)CC2)o1	?	?	11.2µM*	?	-8.6%	-44.3%
CCOC(=O)c1c(C)[nH]c(C2=NNC(=Nc3ccccc3)SC2)c1C	44.7µM*	-37.5%	?	?	-18.9%	39.8µM*
O=c1c2ccccc2cnn1Cc1n[nH]c(=S)n1-c1ccccc1	7.94µM*	5.8%	25.1µM*	27.9%	1.7%	?
SMILES	G9a block	BAZ2B inh	JMJD2A Tudor inh	HP1b chromo inh	L3MBTL1 inh	Sfp PPTase inh
CC(=O)N(c1ccc2oc(=O)sc2c1)S(=O)(=O)c1cccs1	?	-9.1%	?	27.8%	-4.0%	11.2µM*
N#C/C(=C\c1ccc(O)c(O)c1)C(=O)NCCc1ccccc1	9.47µM*	11.2µM*	?	?	-8.4%	.
O=C(N/N=C/c1ccc(O)c(Br)c1)c1cc2c(ccc3ccccc32)o1	-2.3%[0.501 µM]	-5.7%	-11.2%	37.0%	.	-3.0%
COc1ccc(NC(=O)CN2CCN(CC(=O)Nc3ccccc3F)CC2)cc1OC	44.7µM*!	-5.2%	-18.9%	33.8%	-6.0%	9.8%
CCOC(=O)O[C@]1(C(=O)COC(=O)CC)CC[C@@H]2[C@@H]3CCC4=CC(=O)C=C[C@@]4(C)[C@H]3[C@H](O)C[C@]21C	22.6%[21.5 µM]	.	.	.	.	7.1%
Cc1cccc(C)c1NC(=O)C1CCCN(S(=O)(=O)c2c(C)noc2/C=C/N(C)C)C1 (stereo not drawn)	1.8%[59 µM]	-18.3%	-11.9%	44.8%	.	.
COc1cc(NC(=O)CN2CCN(CC(=O)Nc3ccc(F)cc3)CC2)cc(OC)c1	-4.1%[59 µM]	0.5%	-5.5%	12.5%[57 µM]	.	.
O=C(CSc1nc2ccsc2c(=O)n1Cc1ccc(F)cc1)NCc1ccc(Cl)cc1	-7.8%[59 µM]	-4.5%	-10.0%	7.3%	.	.
CN(C(=O)COC(=O)c1ccc(C#N)cc1)c1ccccc1	50.1µM*	-21.1%	-9.5%	46.4%	.	-7.8%
Cc1ccccc1OCc1nnc(SCc2cc(=O)c3cccc(F)c3[nH]2)n1C	3.2%[59 µM]	4.4%	-1.0%	33.2%[57 µM]	.	.
COC(=O)c1cc(=O)n(Cc2cccs2)c(=Nc2ccc(F)cc2)s1	.	?	-26.4%	-16.1%	-8.2%	0.9%
CCN1CCSc2ccc(C(=O)NCc3ccccc3F)cc21	.	2.6%	?	-4.0%	13.9%	-27.0%
CCC(=O)N1CCc2cc(Br)cc(S(=O)(=O)N3CCN(c4cc(C)ccc4C)CC3)c21	4.5%[59 µM]	1.9%	-9.9%	7.5%	.	.
O=C(OCc1ccccc1F)c1ccc(-c2nnn(Cc3ccccc3)n2)cc1	0.9%[59 µM]	10.6%	70.9%	101.4%	.	.
O=C(c1ccco1)N1CCN(C(=S)NCc2ccc(F)cc2)CC1	0.6%	-4.7%	-21.3%	19.6%	.	13.4%
O=[N+]([O-])c1ccc(O)c2ncccc12	?	3.55µM*	22.4µM*	-4.0%	?	-24.9%
Cc1ccc(S(=O)(=O)N(CC(O)Cn2c3ccccc3c3ccccc32)c2cccc(C(=O)NCCO)c2)cc1 (stereo not drawn)	-1.2%[59 µM]	-23.7%	?	-5.2%	.	.
